Assay results as given in ChEMBL document CHEMBL3988442, “University of Dundee, Small-Polar-MMV Screening Library” (2021).
In all, about 53,000 compounds went through this assay and about 900 (1.7%) showed an effect of 50% or more. For the sample, strong results were picked, then their nearest neighbours and some compounds at random.

test system: Mycobacterium tuberculosis; experiment: Cornell - Phenotypic assay to identify agents that inhibit growth of Mycobacterium tuberculosis; format: functional; parameters: scale not given: direction of the effect not stated beside the values; conditions: 10 mM as filed; unlikely as a test dose

Compared with `COc1cccc(CNCc2cccc(Cl)c2)c1O`, `COc1cccc(CNCc2ccc(F)c(Cl)c2)c1O` is lower in “Percent Effect” value: 2.888% for the first, 2.035% for the second.

Going from `CCOc1cccc(CNc2cccc(C(=O)OC)c2)c1O` to `COc1cccc(CNc2ccc(F)c(Cl)c2)c1O`, the “Percent Effect” value rises from 2.238% to 58.04%.

First: COc1cccc(CNCc2ccccc2Cl)c1O
Second: COc1cccc(CNCc2ccc(F)cc2Cl)c1O
The “Percent Effect” value of the first is lower: -0.8125% for the first, 52.17% for the second.

Going from `COc1cccc(N2CCN(CC(O)c3cc(C)ccc3C)CC2)c1` (configuration not stated) to `Br.COc1ccc(OCCc2cc(C3CCN(CC(C)C)C3)n[nH]2)cc1` (configuration not stated), the “Percent Effect” value rises from -17.91% to 44.88%.

First: Cc1ccc(-c2nc(CCNC(=O)NCC(C)(C)C(N)=O)co2)cc1
Second: Cc1ccc(-c2nnc(CNCCn3cc(C)cn3)o2)cc1
The “Percent Effect” value of the first is lower: -1.516% for the first, 51.67% for the second.

Compared with `Cc1ccc(Br)cc1NC(=O)NCC(O)CO` (configuration not stated), `Cc1cc(C)n(CCCNC(=O)C(C)NC(=O)c2ccccc2Cl)n1` (configuration not stated) is higher in “Percent Effect” value: -28.33% for the first, -13.3% for the second.

Compared with `CN1C(=O)[C@H]2CC[C@@H]1CN(c1ncnc3ccsc13)C2`, `Cc1ccc(-c2cc(N)c(=O)n(CC(=O)NC3CCCC3)n2)s1` is lower in “Percent Effect” value: 26.9% for the first, -35.82% for the second.

Going from `CN(C)c1nc2n(c(=O)n1)CCN2C(=O)Nc1ccc(Cl)cc1` to `CN(C)c1nc2n(c(=O)n1)CCN2C(=O)Nc1cccc(Cl)c1`, the “Percent Effect” value rises from -48.51% to -1.647%.

Compared with `CN(C)c1nc2n(c(=O)n1)CCN2C(=O)Nc1ccc(Cl)c(Cl)c1`, `Cc1cc(NC(=O)CN2CCN(c3nccs3)C(C)C2)on1` (configuration not stated) is lower in “Percent Effect” value: 104.9% for the first, 22.95% for the second.

First: CC1(CNC(=O)NCc2ccsc2)CCCS1 (configuration not stated)
Second: Cc1ccc(-c2cc(N)c(=O)n(CC(=O)NCC3CCCCC3)n2)s1
The “Percent Effect” value of the first is lower: 1.003% for the first, 31.53% for the second.

Compared with `Cc1nc(N2CCOCC2)nc2c1CCN(C(=O)C1CCCCC1)CC2`, `CC(Cn1cncc1-c1cnn(C2CCCCC2)c1)N1CCCCC1.Cl` (configuration not stated) is lower in “Percent Effect” value: 34.6% for the first, -3.197% for the second.

First: Cc1ccoc1-c1nnc(CNCCn2cccn2)o1
Second: CCc1sc(-c2nnc(CNCCn3cccn3)o2)cc1C
The “Percent Effect” value of the first is higher: -13.89% for the first, -21.28% for the second.

Going from `Cc1cnn(CCNCc2nnc(C3CC3)o2)c1` to `CCc1sc(-c2nnc(CNCCn3cc(C)cn3)o2)cc1C`, the “Percent Effect” value rises from -12.52% to 69.26%.

First: CC(Cn1cccn1)NCc1nc(-c2cccs2)no1 (configuration not stated)
Second: CCc1sc(-c2nnc(CNC(C)Cn3cccn3)o2)cc1C (configuration not stated)
The “Percent Effect” value of the first is lower: 28.55% for the first, 50.91% for the second.

Going from `Cc1ccc(-c2nnc(C(C)NCCn3cc(C)cn3)o2)cc1` (configuration not stated) to `CCc1sc(-c2nnc(CNC(C)Cn3cc(C)cn3)o2)cc1C` (configuration not stated), the “Percent Effect” value rises from -4.1% to 15.55%.

First: O=C(O)C(F)(F)F.O=C1N(CC2CC2)CCC12CCN(Cc1ccoc1)CC2
Second: CN(Cc1cncnc1)[C@@H]1CN(C(=O)C2CC2)[C@@H]2CCCO[C@H]12.O=C(O)C(F)(F)F
The “Percent Effect” value of the first is lower: -1.631% for the first, 10.43% for the second.

Going from `Cl.O=C(NCCn1nc(C2CCNC2)c2cccnc21)c1ccccc1` (configuration not stated) to `Cc1c(OCC(=O)NCc2ccccc2)c(=O)ccn1C`, the “Percent Effect” value rises from -53.35% to 2.776%.

Compared with `OCCn1nccc1C1CCN(CCOc2ccccc2Cl)CC1`, `Cn1cc(CN2CCC(c3cc(COc4ccc(Cl)cc4)[nH]n3)C2)cn1` (configuration not stated) is higher in “Percent Effect” value: -31.74% for the first, 8.733% for the second.

First: CCc1cnc(CN(C)C2CCN(CC3CCN(C(C)=O)CC3)C2)o1 (configuration not stated)
Second: Cc1ccc(NC2CCN(C(=O)CCc3ccco3)CC2)nn1
The “Percent Effect” value of the first is lower: 6.622% for the first, 9.645% for the second.

Going from `Cc1cc(-c2cc(N)c(=O)n(CC(=O)NCC3CCCCC3)n2)c(C)o1` to `Nc1cc(-c2cccs2)nn(CC(=O)NCC2CCCCC2)c1=O`, the “Percent Effect” value rises from -31.85% to 91.2%.

Compared with `Cc1ccc(-c2cc(N)c(=O)n(CC(=O)NCC3CC3)n2)s1`, `Cc1ccc(-c2cc(N)c(=O)n(CC(=O)NC3CCCCC3)n2)s1` is lower in “Percent Effect” value: 90.74% for the first, 21.23% for the second.

First: CCN1CCn2c(C)cnc2C12CCN(C(=O)C(C)C)CC2.O=C(O)C(F)(F)F.O=C(O)C(F)(F)F
Second: O=C(O)C(F)(F)F.O=C(c1c[nH]cn1)N1CCOCC2(C1)CN(c1ccccc1)C(=O)CO2 (configuration not stated)
The “Percent Effect” value of the first is lower: 14.47% for the first, 29.26% for the second.

First: COCCN1C(=O)CO[C@H]2CN(Cc3cccc(OC)c3F)C[C@@H]21
Second: CCCN1CCC(c2cc(CCOc3ccc(C(F)(F)F)cc3)[nH]n2)C1 (configuration not stated)
The “Percent Effect” value of the first is lower: -23.69% for the first, 74.52% for the second.

First: CCOc1ccc(NC(=O)Cn2cc(I)cn2)cc1
Second: CCOc1ccccc1N1CCN(C(=O)NCc2cc[nH]n2)CC1
The “Percent Effect” value of the first is higher: 8.752% for the first, -20.55% for the second.

Compared with `OC1CN(c2nc3c(C(F)(F)F)cccc3s2)C1`, `Cc1cc(C2CCCN(C(=O)COc3ccc(F)cc3)C2)n[nH]1` (configuration not stated) is higher in “Percent Effect” value: -37.29% for the first, 21.79% for the second.

Going from `O=C(CCc1ccco1)N1CCC(Nc2cccnn2)CC1` to `Cc1ccccc1NC1CCN(C(=O)CCc2ccco2)CC1`, the “Percent Effect” value rises from -37.65% to 50.28%.

Going from `COc1cccc(Cn2ncnc2CCSC)c1` to `CCn1nnnc1-c1cccc(NCc2nc(C)ccc2O)c1`, the “Percent Effect” value falls from 21.64% to 4.577%.

Compared with `Cc1cc(C)nc(N2CCC(c3cc(CCO)[nH]n3)C2)n1` (configuration not stated), `Clc1ccc(OCCc2cc(C3CCN(c4ncccn4)C3)n[nH]2)cc1` (configuration not stated) is higher in “Percent Effect” value: 21.68% for the first, 81.19% for the second.

First: CN(C)CCCNCCC(Cc1ccccc1)C1CCOC(C)(C)C1.O=C(O)C(=O)O (configuration not stated)
Second: O=C(O)CCCN1C[C@@H](c2ccccc2F)[C@@]2(CCCCC(=O)N2)C1
The “Percent Effect” value of the first is lower: 18.5% for the first, 43.05% for the second.

Compared with `O=C(c1ccc[nH]1)N1CCOCC2(C1)CN(c1ccccc1)C(=O)CO2` (configuration not stated), `O=C(c1cc[nH]n1)N1CCOCC2(C1)CN(c1ccccc1)C(=O)CO2` (configuration not stated) is higher in “Percent Effect” value: 34.74% for the first, 56% for the second.

Compared with `COc1cc(F)c(S(=O)(=O)Nc2cnc(O)cc2C)cc1OC`, `CNc1cc(C2CCCN2C(=O)c2ccc(=O)[nH]n2)ccn1.O=CO` (configuration not stated) is lower in “Percent Effect” value: 3.766% for the first, 2.671% for the second.

First: CCC(CN1CCCC1)n1cncc1-c1cnn(Cc2ccccc2)c1.Cl (configuration not stated)
Second: CCC(CN1CCCC1)n1cncc1-c1cnn(-c2ccccc2)c1.Cl (configuration not stated)
The “Percent Effect” value of the first is lower: 36.43% for the first, 55.09% for the second.

Compared with `CC(Cn1cncc1-c1cnn(Cc2ccccc2)c1)N1CCCCC1.Cl` (configuration not stated), `CCC(CN1CCCC1)n1cncc1-c1cnn(-c2ccc(F)cc2)c1.Cl` (configuration not stated) is lower in “Percent Effect” value: 58.13% for the first, 20.09% for the second.

In the case of `CCC(CN1CCOCC1)n1cncc1-c1ccc2c(c1)CCCN2C.Cl` (configuration not stated), the “Percent Effect” value is reported as 15.31%.
